Many of the other results were omitted from the sample, so hits are more common in it than they were.
Pf apPOL block – Pf-apPOL DNA polymerase inhibition. Recombinant Pf-apPOL, molecular beacon fluorescence, 1.5 h. inhibition, % at 10 µM. 210,000 compounds, 0.25% hits. AID 1794808
mHTT CaM bind – inhibitors of human mutant huntingtin-calmodulin interaction; AlphaScreen His-mHTT/GST-CaM binding, luminescence; inhibition, % at 15 µM; 190,000 compounds, 3.6% hits; AID 1671202
Of the large screens only hits and unclear results are named; the others gave an inactive call. Cut-off read from the data, not from the text of the source: active = inhibition above about 50%; inactive = the rest.

O=C(CCC1CCCCC1)NCc1ccc2[nH]c3c(c2c1)CCCC3	mHTT CaM bind 98.4
Cc1ccc2sc(N3CCN(C(=O)c4cc(=O)c5ccccc5o4)CC3)nc2c1C	none
CC(=O)NC1C(Oc2ccccc2Cl)OC2COC(c3ccco3)OC2C1O (configuration not stated)	none
COc1ccccc1NC(=O)CSc1nc2c(c(=O)n1Cc1ccccc1)SC(C)C2 (configuration not stated)	none
CC(=O)c1ccc(-c2ccc([C@H]3[C@@H]4C=CCC[C@@]4(C)C(=O)N3Cc3ccccc3)c(F)c2)cc1	none
O=C(COc1ccc(F)cc1)N1CCCC2(C1)Nc1ccccc1NC2=NC1CCCC1 (configuration not stated)	mHTT CaM bind 86
Fc1ccc(Nc2ncc3c(n2)CCN(Cc2ccc4c(c2)OCCO4)C3)cc1	none
CC(C)C(C(=O)O)N1C(=O)C(=Cc2ccccc2)SC1=S (configuration not stated)	none
CC1C(=O)N(c2ccccc2F)CCN1C(=O)c1ccc(Cl)c(Cl)c1 (configuration not stated)	none
COc1ccccc1C1CC(c2ccc(Br)cc2)Nc2nc(N)nn21 (configuration not stated)	none
CCC(=O)N1CCN(c2nc(C)nc(C)c2Cc2c(F)cccc2Cl)CC1	none
CCOc1ccc(NC(=O)C23CCC(C)(C(=O)C2=O)C3(C)C)cc1 (configuration not stated)	none
Cc1ccnc(NC(=O)Cn2cccc2-c2nc(-c3ccccc3)cs2)c1	mHTT CaM bind 54
COc1cc(CNc2cc(OC)c(OC)c(OC)c2)c([N+](=O)[O-])cc1OC	none
CC1CCCCC1NC(=O)CN1N=C(c2ccc(Cl)cc2)CCC1=O (configuration not stated)	none
O=C(c1ccccc1)C1CN(Cc2ccccc2)CCC1(O)c1ccccc1 (configuration not stated)	mHTT CaM bind 70
O=C(Nc1nnc(C2CC2)o1)c1ccc(S(=O)(=O)N2CCCCCC2)cc1	none
CCOc1ccccc1C1CC(c2ccc(I)cc2)Nc2ncnn21 (configuration not stated)	mHTT CaM bind 54
CCn1c(C2CCN(Cc3ccccn3)C2)nc2cccnc21 (configuration not stated)	mHTT CaM bind 100
O=C(Cc1ccc(Cl)cc1)N1CCc2[nH]cnc2C1c1ccccn1 (configuration not stated)	mHTT CaM bind 90.9
Cc1nc(N2CCN(Cc3ccccc3)CC2)nc(N2CCCCC2)c1[N+](=O)[O-]	none
CC(=O)N1CCC2(CC1)N=C(c1cc(Cl)ccc1O)CC(c1ccc(C)cc1)N2 (configuration not stated)	none
CC(CN1CCC(C(=O)N2CCCC2)CC1)c1ccccc1 (configuration not stated)	none
Cc1ccccc1CN1C(=O)/C(=C/C(=O)NCCc2ccccc2)Sc2ccccc21	mHTT CaM bind 51
CCn1c(=N)c(C(=O)NC2CCCCC2)cc2c(=O)n3ccccc3nc21	none
COc1ccc(C)cc1NC(=O)C1CCCN(C(=O)c2ccccc2F)C1 (configuration not stated)	none
O=C1CC(c2ccco2)CC2=C1C(c1ccccc1)C1=C(N2)c2ccccc2C1=O (configuration not stated)	none
Cc1nc2sc3c(c2c(=O)n1/N=C/N(C)C)CCC(C(C)(C)C)C3 (configuration not stated)	none
COc1ccc(C2SCC(=O)N2CCc2ccccc2)cc1 (configuration not stated)	none
CC(C)C(=O)Nc1ccc(C2(C(=O)N3CCN(c4ccccc4)CC3)CCCCC2)cc1	mHTT CaM bind 51
Cc1ccc(C)c(C2=NC3(CCN(C)CC3)NC(c3cc(Cl)ccc3O)C2)c1 (configuration not stated)	mHTT CaM bind 98
COc1cccc(C2C3=C(Nc4c2c(=O)n(C)c(=O)n4C)c2ccccc2C3=O)c1 (configuration not stated)	none
N#Cc1c([N+](=O)[O-])cc([N+](=O)[O-])cc1S(=O)(=O)Cc1ccccc1	mHTT CaM bind 79.0
COc1cc(/C=C2/C(=O)N(c3ccccc3)N=C2C)cc(OC)c1O	mHTT CaM bind 52.0
CN1CCc2cc(C(CNS(=O)(=O)c3ccc(Cl)s3)N3CCOCC3)ccc21 (configuration not stated)	mHTT CaM bind 99
CC1CCCN(C(=O)c2cc3c(s2)N(C)CCC3)C1 (configuration not stated)	none
O=C(Oc1ccc2c(c1)OC(=Cc1cccnc1)C2=O)c1ccncc1	none
O=C(CSc1nccn1-c1cccc(Cl)c1)Nc1cc(C(F)(F)F)ccc1Cl	none
CN(CC(=O)N1CCN(Cc2ccccc2)CC1)S(=O)(=O)c1ccc(Cl)cc1	Pf apPOL block 97
CCC(=O)N1CCN(c2nc(C)nc(C)c2Cc2ccc(Cl)cc2Cl)CC1	mHTT CaM bind 52
Cc1nc(CNC(=O)C2CCCN2S(=O)(=O)c2ccc(C(C)C)cc2)cs1 (configuration not stated)	none
CCOc1ccc(CNS(=O)(=O)c2ccc3[nH]c4c(c3c2)CCCCC4)cc1	mHTT CaM bind 54.5
Cc1nc(-c2cccc(NC(=O)c3cccc([N+](=O)[O-])c3)c2)cs1	none
CCOc1ccccc1NC(=O)CN(C)S(=O)(=O)c1ccc2[nH]c3c(c2c1)CCCC3	none
Cc1ccc(C2CC(c3ccccc3Cl)=NN2C(=O)CN(C)C(=O)C2CC2)cc1 (configuration not stated)	mHTT CaM bind 88
CC(C)(C)c1ccc(C(=O)Nc2nnc(C3CC(=O)N(c4ccc(F)cc4)C3)o2)cc1 (configuration not stated)	none
O=C(Nc1ccc2nc(-c3ccco3)c(-c3ccco3)nc2c1)N1CCN(c2ccccn2)CC1	mHTT CaM bind 66
O=c1[nH]c(/C=C/c2cc(Br)ccc2O)nc2ccccc12	none
O=C(NCCCN1CCCCCC1)C1CCN(c2nc3cccnc3s2)CC1	none
O=C(CSc1cccc2cccnc12)N1CCCCC1	mHTT CaM bind 88
NS(=O)(=O)c1ccc(CNC(=O)c2cccc(I)c2)cc1	none
Cn1c(N2CCC(C(=O)Nc3ccccc3)CC2)cc(=O)n(C)c1=O	none
N#CC1=C(S)NC(O)(c2ccccc2)C([n+]2ccc3ccccc3c2)C1c1ccncc1 (configuration not stated)	none
Cc1cccc(C(=O)NC(N2CCCCC2)C(Cl)(Cl)Cl)c1 (configuration not stated)	none
COc1ccc(OC)c(/C=C2/N=C(c3ccc(F)cc3)OC2=O)c1	none
COc1ccc(-c2ccc(CN3C(C(C)C)C(=O)N(Cc4cn(CC5CCCCC5)nn4)CCS3(=O)=O)cc2)cc1 (configuration not stated)	none
Cn1ncc(N2CCCC(C(=O)NCCCN3CCCc4ccccc43)C2)cc1=O (configuration not stated)	mHTT CaM bind 75
O=C(NC(c1cccs1)c1cc([N+](=O)[O-])c2cccnc2c1O)C1CCCCC1 (configuration not stated)	none
C=C(C)Cn1c(C(=O)NCC2CCCO2)cc2sc(C)cc21 (configuration not stated)	none
O=C(Nc1nc2c(s1)COc1ccccc1-2)C1COc2ccccc2O1 (configuration not stated)	none
CCn1cc(/C=C2\C(=O)NC(=O)N(c3ccc(C)cc3)C2=O)c2ccccc21	mHTT CaM bind 53
Cc1ccc(NC2=NC3(CCCC3)N=C(N)N2)cc1	none
O=C(c1c[nH]c2ncccc12)N1CCN(C2CCCCC2)CC1	none
OCc1nc2ccccc2n1Cc1ccccc1	none

Compound activity from PubChem BioAssay.
